From PubChem BioAssay AID431 (Sanford-Burnham Center for Chemical Genomics, 2006)
About 1,100 (1.7%) of roughly 63,000 compounds were called active. The sample holds actives, similar compounds and a random draw of the others, so the mix is not that of the screen.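 The calls were made as follows: active = compounds whose percent cytotoxicity in the single-dose primary screen, scaled between solvent and toxic-drug controls, exceeds 50; inactive = the rest.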 Entries with a potency or affinity are not part of this list.

Assay: cytotoxicity in KRAS-transformed pancreatic duct cells, primary screen, cell-based, fluorescence, HTS (AID 431);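 also: 0% = DMSO solvent wells and 100% = doxorubicin-treated wells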
Settings: HPDE-C7K KRASV12 cells, Alamar Blue viability, 48 h; at 10 µM; active compounds read high

SMILES	cytotoxicity
COc1ccc(CCNC(=O)CN2CCN(c3cccc(Cl)c3)CC2)cc1OC	8.7% (inactive)
Cc1ccc(NC(=O)c2cc(NC(=O)c3ccco3)ccc2N2CCCCC2)cc1	19.3% (inactive)
CC1=C(C(=O)Nc2ccccc2)C(c2ccco2)C(C#N)=C(SCc2ccccc2)N1 (stereo not given)	57.7% (active)
Cc1ccc(C(c2nnnn2Cc2cccs2)N2CCN(C(=O)c3ccco3)CC2)cc1 (stereo not given)	2% (inactive)
Cc1c(NC(=O)COC(=O)C2CC3C=CC2C3)c(=O)n(-c2ccccc2)n1C (stereo not given)	-2.3% (inactive)
COc1ccc(-c2cnc(SCC(=O)Nc3cc(C)on3)n2Cc2ccco2)cc1	0.3% (inactive)
COc1ccc(-c2nsc3c(N4CCN(S(=O)(=O)c5ccccc5)CC4)ncnc23)cc1	56.4% (active)
Cn1c(CN2CCOCC2)nnc1SCC(=O)Nc1nccs1	1.8% (inactive)
CCc1[nH]nc2c1C(c1cccnc1)C(C#N)=C(N)O2 (stereo not given)	5.8% (inactive)
COc1ccc(N2C(=O)C(CC(=O)Nc3ccccc3)N(Cc3ccc4c(c3)OCO4)C2=O)cc1 (stereo not given)	-9% (inactive)
COc1ccccc1-c1cc(C(F)(F)F)nc(S(=O)(=O)CCCC(=O)NC(C)C)n1	-3.9% (inactive)
COc1cc2c(C(=O)N3CCN(Cc4ccc5c(c4)OCO5)CC3)cn(C)c(=O)c2cc1OC	-9% (inactive)
Cc1cc(NC(=O)CSc2nc(-c3ccccc3)cs2)no1	-7.6% (inactive)
O=C(O)c1ccc(NS(=O)(=O)c2ccc3c(c2)OCCO3)cc1	1.7% (inactive)
Cc1cc(C)n(S(=O)(=O)c2cccc(Cl)c2Cl)n1	-9.2% (inactive)
COc1cccc(CNC(=O)C2CCN(Cc3cnn(-c4ccccc4)c3-n3cccc3)CC2)c1	5.5% (inactive)
COc1ccc(NC(=O)CSC2=C(C#N)C(c3ccco3)C3=C(CCCC3=O)N2)c(OC)c1 (stereo not given)	-2.7% (inactive)
COc1c(Br)cc(Br)cc1/C=N/n1c(C)nnc1C	11.1% (inactive)
Fc1ccc2[nH]c3c(N4CCN(c5ccccc5)CC4)ncnc3c2c1	-3.9% (inactive)
C=CCn1c(=O)c(C(=O)Nc2ccccc2C(=O)OCC)c(O)c2ccccc21	-8.6% (inactive)
COc1ccc(O)c(-c2[nH]ncc2C(=O)c2ccccc2C)c1	2.7% (inactive)
Cc1cc(C(=O)NCCCN2CCN(C3CCCCC3)CC2)n(-c2ccccc2)n1	-1% (inactive)
CCn1c(=O)cc(OCC(=O)Nc2cc(C)ccn2)c2ccccc21	-3.3% (inactive)
COc1cc(C(=O)N2CCN(c3cc(Cl)ccc3Cl)CC2)cc(OC)c1OC	65.3% (active)
CCOC(=O)C1=C(C)OC(N)=C(C#N)C1c1ccsc1 (stereo not given)	9.1% (inactive)

SMILES	cytotoxicity
COc1ccc(-c2c3c(=O)n(C)c(=O)n(C)c3cn2Cc2ccccn2)cc1	7% (inactive)
CC(C)OC(=O)CSc1nc(N)c(C#N)c(-c2cccs2)c1C#N	5% (inactive)
O=C1c2ccccc2C(O)N1Cc1ccco1 (stereo not given)	-9% (inactive)
COC(=O)C(C)Sc1nc2c(c(=O)[nH]c(=O)n2C)n1CCCc1ccccc1 (stereo not given)	-4.9% (inactive)
O=C(Nc1ccccc1-c1nc2ccccc2o1)c1ccc2c(c1)OCCO2	79% (active)
Cc1ccc2[nH]c3c(N4CCCCCC4)ncnc3c2c1	30.4% (inactive)
O=C(Nc1nnc(-c2ccccc2Cl)o1)c1ccc(S(=O)(=O)N2CCCCCC2)cc1	43.8% (inactive)
O=C1c2oc3ccccc3c(=O)c2C(c2ccc(Br)cc2)N1c1ncccn1 (stereo not given)	5.4% (inactive)
O=C(c1ccco1)N1CCN(c2c(-c3ccccc3)c3cc(Cl)ccc3[nH]c2=O)CC1	81.6% (active)
O=C(Nc1ccc2ccccc2c1)c1cccnc1	0.5% (inactive)
COc1ccc(N(CC(=O)N2CCN(c3ccccc3)CC2)S(=O)(=O)c2c(C)noc2C)cc1	-8.3% (inactive)
COc1ccc2c(c1)Sc1ccccc1N2CCN(C)C	27.8% (inactive)
CC(=O)NC1CSCC1OC(C)=O (stereo not given)	-14.9% (inactive)
COc1ccc(S(=O)(=O)Cc2ccc(C(=O)NCCCN(C)c3ccccc3)o2)cc1	2.5% (inactive)
COc1ccc(NS(=O)(=O)c2cc(C)ccc2NC(=O)c2cc(C)oc2C)cc1	69.4% (active)
Cc1onc(-c2ccccc2Cl)c1C(=O)Oc1cc(N)n(S(=O)(=O)c2ccc(F)cc2)n1	36.8% (inactive)
COCCn1c(N)c(S(=O)(=O)c2cccs2)c2nc3ccccc3nc21	-1.6% (inactive)
CSc1ccc(-c2nnn(Cc3ccccn3)n2)cc1	-1.2% (inactive)
COc1cc(C(=O)Nc2ccc(NC(=O)c3ccco3)nc2)cc(OC)c1OC	-3.4% (inactive)
O=[n+]1cc(-c2ccc(F)cc2)n([O-])c2c1CCC2	-13.4% (inactive)
COc1ccc(-c2cc(C(=O)N3CCN(C(c4ccccc4)c4ccccc4)CC3)no2)cc1	2.7% (inactive)
COc1ccc(OC)c(-c2cc(C(=O)N3CCCc4ccccc43)no2)c1	-6.9% (inactive)
CN1C(=O)CC(N2CCN(C(c3ccccc3)c3ccccc3)CC2)C1=O (stereo not given)	-16.6% (inactive)
Cc1cc(C)n(-c2nc3nonc3nc2-n2nc(C)cc2C)n1	-2.4% (inactive)
CCc1nnc(NC(=O)CSc2nnc(-c3ccoc3C)n2-c2ccc(C)cc2)s1	-6.5% (inactive)

SMILES	cytotoxicity
COc1ccc(CNC(=O)C(C#N)c2nc3ccccc3nc2N2CCN(C)CC2)cc1 (stereo not given)	76.5% (active)
Cc1ccc(-c2nnn(CC(=O)N(Cc3cccs3)C(C(=O)NC3CCCC3)c3ccco3)n2)o1 (stereo not given)	66.5% (active)
N#Cc1ccc(NC(=O)Nc2ccc(Cl)cc2)cc1	67.5% (active)
Cc1c(C(=O)Nc2ccc(C(=O)O)cc2)cnn1C	7.2% (inactive)
COC(=O)C1=C(C)N(c2ccc(Cl)c(Cl)c2)C(=O)C1	79% (active)
O=C(c1c(Cl)nc2sccn12)N1CCN(c2cccc(Cl)c2)CC1	64.5% (active)
COc1ccccc1-n1nnnc1SCc1ccccc1	-10.6% (inactive)
C=CCN1C(=O)C2C(C(=O)NC)C3C=CC2(O3)C1C(=O)NCc1ccc(OC)cc1 (stereo not given)	4.1% (inactive)
CC(C)OCCCNC(=O)CN1C(=O)CC(C)(C)S(=O)(=O)c2ccccc21	3.7% (inactive)
CCCCn1c(SCc2ncc(-c3ccccc3)o2)nc2cc(S(N)(=O)=O)ccc21	53.1% (active)
COC(=O)c1ccc(Oc2cc(C)nc(-n3nc(C)cc3C)n2)cc1	32.6% (inactive)
COc1ccccc1-c1nnn(CC#N)n1	6.1% (inactive)
Cc1occc1-c1nc(-c2ccncc2)no1	-13.6% (inactive)
Cc1cc(NC(=O)CSc2nnc3c(C)cc4cc(C)c(C)cc4n23)no1	10.3% (inactive)
CCOC(=O)c1ccccc1NC(=O)C1COc2ccccc2O1 (stereo not given)	-10.4% (inactive)
Cn1c(C(=O)N2CCN(c3ncccn3)CC2)cc2c(=O)n(C)c3ccccc3c21	17.4% (inactive)
O=C(Nc1c(C(=O)N2CCCCC2)cnn1-c1ccccc1)c1ccco1	-3.5% (inactive)
Cc1nnc(SC(=O)N2c3ccccc3Sc3ccccc32)s1	-0.5% (inactive)
O=C1CC(c2cccc(Cl)c2)Cc2nc(N3CCN(c4ccccc4)CC3)ncc21 (stereo not given)	61.6% (active)
O=C(Nc1cccnc1)c1ccc(Cl)c(S(=O)(=O)N2CCCCCC2)c1	-5.1% (inactive)
O=C(C1CC1)N1CCc2cc(Br)cc(S(=O)(=O)NCCCN3CCCC3)c21	1.3% (inactive)
Cc1ccc(NC(=O)CSC2=C(C#N)C(c3ccco3)C3=C(CCCC3=O)N2)cc1 (stereo not given)	2.1% (inactive)
COC(=O)c1sc(Nc2ccccc2)nc1C	0.2% (inactive)
CSc1nc(NCc2ccco2)c2c3c(sc2n1)CN(C)CC3	-5.3% (inactive)
O=C1c2ccccc2NC(c2ccc(F)cc2)N1Cc1ccco1 (stereo not given)	2.1% (inactive)

SMILES	cytotoxicity
O=C(Nc1ccc(Cl)cc1)c1cc2nc(-c3ccco3)cc(C(F)(F)F)n2n1	69.4% (active)
COC(=O)c1ccc(-n2nnnc2SCC(=O)N2CCCCC2)cc1	-30.4% (inactive)
Fc1ccc(CN2CCCCCCC2)c(F)c1	4.9% (inactive)
Cc1nc2ccccc2c(=O)n1/N=C/c1ccc(O)cc1	24.4% (inactive)
CCOC(=O)c1sc(NC(=O)CSc2nc3c(cc2C#N)CCC3)c(C#N)c1C	-0.1% (inactive)
Cc1ccc(NC(=O)CN2C(=O)COc3ccc(C)cc32)nc1	5.6% (inactive)
Cc1ccc(N(CC(=O)Nc2ccc3c(c2)OCCO3)S(=O)(=O)c2c(C)n[nH]c2C)cc1	9.8% (inactive)
O=C(c1ccccc1)c1ccc(OCC(O)CN2CCOCC2)cc1 (stereo not given)	10.8% (inactive)
CN1CCc2ccccc2C1C1CCNCC1 (stereo not given)	1.4% (inactive)
Cn1nnnc1Sc1nc(-c2cccnc2)nc2ccccc12	109% (active)
Cc1cc(C)n(CC(O)Cn2c3ccccc3c3ccccc32)c(=O)n1 (stereo not given)	11.5% (inactive)
O=C(Cc1ccc(Cl)c(Cl)c1)OCC(=O)c1ccc[nH]1	-10.8% (inactive)
CCOC(=O)C(C)Oc1cccc2c(=O)n(CC(=O)NCc3ccc4c(c3)OCO4)ccc12 (stereo not given)	38.8% (inactive)
COc1ccc(OC)c(NC(=O)c2cc(-c3ccc(C)cc3O)n[nH]2)c1	-0.5% (inactive)
CCc1nc(N2CCN(C(=O)c3ccccc3)CC2)c(C#N)c2c1COC(C)(C)C2	5.9% (inactive)
O=C(COc1ccc2c(c1)OCO2)Nc1ccc2c(c1)oc1ccccc12	2.3% (inactive)
CCc1nnc(NC(=O)c2ccc(NS(=O)(=O)c3ccccc3)cc2)s1	-18.3% (inactive)
COC(=O)c1ccc(Oc2cc(C)nc(NCc3ccccc3)n2)cc1	1.6% (inactive)
Cc1sc(NC(=O)c2ccco2)c(C(c2ccncc2)N2CCOCC2)c1C (stereo not given)	-8.8% (inactive)
COc1ccccc1OCc1nc2c3c(-c4ccccc4)c(-c4ccccc4)oc3ncn2n1	9.1% (inactive)
CCCCCOc1ccc(OC(=O)c2ccncc2)cc1	-0.5% (inactive)
O=c1cc(-c2ccccc2)[nH]n1-c1nc2ccccc2s1	79% (active)
C=CCN1C(c2ccccc2)=CS/C1=C(\C#N)c1nnc2n1CCCCC2	-0.6% (inactive)
Cn1c(N)c(C(=O)NCc2ccccc2)sc1=S	-2% (inactive)
COC(=O)c1ccc(-c2ccco2)n1Cc1nc(-c2ccc(OC)c(OC)c2)oc1C	74.4% (active)
